Source: PubChem
Sm TGR block: inhibitors of Schistosoma mansoni thioredoxin glutathione reductase. Q962Y6. purified TGR, DTNB reduction, TNB absorbance 405 nm. Potency, µM (titrated, usually from 114 µM), for inactives: at the top dose activity change, negative = inhibition, hits mostly inhibitors. 360,000 tested, 3% active; further: potency means the concentration at half of the fitted maximal effect; on the % scale 0 is the no-effect control and ±100 the full control effect; nearly all actives have a fitted effect of over 60% in size
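First, TGR (20 nM dispensed) and NADPH were mixed with compound. Second, a 15 min room-temperature incubation followed. Third, further NADPH and then DTNB were added to start the reaction. Finally, TNB absorbance was monitored kinetically.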
Pf growth 48h: inhibits P. falciparum growth in the first generation, 48 h; P. falciparum luciferase growth in erythrocytes, 48 h; AID 504832; Potency, µM (doses to about 28.7 µM), without a hit: at the highest dose activity change, negative = inhibition, hits mostly inhibitors; 310,000 tested, 5.9% active; further: potency means the concentration at half of the fitted maximal effect; on the % scale 0 is the no-effect control and ±100 the full control effect
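In quantitative HTS format, infected erythrocytes bearing luciferase-reporter parasites were treated for a single generation at 37 C. Luminescence after adding detection reagent served as the growth measure.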
SARS PLP yeast: SARS-CoV PLP inhibition in yeast | S. cerevisiae expressing SARS-CoV PLpro, growth rescue | Potency, µM (top dose mostly 32.9 µM), inactives show top-dose activity, positive = growth rescue, most hits filed as activators | 330,000 tested, 0.19% active | AID 485353; calls by dose curve; further: potency means the concentration at half of the fitted maximal effect; 0% is about no effect; nearly all actives have a fitted effect of over 55% in size
Pf growth 96h: inhibits malaria parasite growth, 96 h; P. falciparum luciferase reporter growth, 96 h; Potency, µM (highest dose often 28.7 µM), inactives show top-dose activity change, negative = inhibition, actives largely listed as inhibitors; 320,000 tested, 6.9% active; further: potency means the concentration at half of the fitted maximal effect; on the % scale 0 is the no-effect control and ±100 the full control effect
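P. falciparum expressing integrated firefly luciferase, in erythrocytes at 2% hematocrit, 0.05% parasitemia, incubated with compounds 96 h at 37 C, 5% CO2. Growth inhibition read as loss of luminescence; two-generation exposure targets delayed-death apicoplast inhibitors.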
HCMV inh: blocks human cytomegalovirus replication. AID 1259415. HFF cells, HCMV-luciferase reporter, 72 h; hits give low values. 410,000 tested, 4.5% active. activity change, negative = inhibition, % at 57.5 µM; in the data active means activity change below about -60%; inconclusive means no clear call, values can overlap the other calls; inactive means above about -39%; further: on the % scale 0 is the no-effect control and ±100 the full control effect
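Inhibition of viral replication was scored as loss of reporter luminescence in HFFs infected with HCMV-luciferase (MOI 1 PFU/cell) for 72 h; compounds tested at 2 doses, normalized to buffer and Salinomycin controls.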
HCV inh: inhibitors of hepatitis C virus infection; Huh7.5.1 HCVcc-Cre infection, luciferase reporter, 44 h; Potency, µM (titrated, usually from 41.8 µM), for the others: at the highest dose activity change, negative = inhibition, hits mostly inhibitors; 340,000 tested, 3.4% active; AID 651820; further: potency means the concentration at half of the fitted maximal effect; on the % scale 0 is the no-effect control and ±100 the full control effect
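Reporter virus HCVcc-Cre (~0.5 moi) infects cells exposed to compound; seeding density 1,000 cells/well with 4 h settling beforehand. Luminescence, 15 sec read, taken 44 h post-infection following a 15 min RT substrate incubation.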
The depositor's hits bear a star; u = inconclusive; x = no result given; [ ] = dose if it differs, or a comment. A selection: hits, their analogues and other compounds. The true share with any hit is near 15%. Unless noted, the call rests on the fitted dose curve; in most records, active means well fitted curve in the direction sought with a large enough effect; inconclusive means small, poorly fitted or top-dose-only effect, or another doubt; inactive means no such curve, though single readings can be large; an effect the other way counts as inactive or inconclusive.

SMILES	Sm TGR block	Pf growth 48h	SARS PLP yeast	Pf growth 96h	HCMV inh	HCV inh
Clc1ccccc1OCCn1ccnc1	1.6%	0.1%	x	x	-20.7	3.1%
COc1ccc(OCCCc2c(C)n[nH]c2C)cc1	-24.4%	x	16.3%	9.28µM*	-25.0	-20.6%
COc1ccccc1OC(=O)c1cc2ccccc2oc1=O	-21.3%	-1.0%	-6.8%	u	22.6	33.9%
C[C@@H](C(=O)NCc1ccccc1)[C@@H]1C[C@@]1(C)[C@@H](NC(=O)OCc1ccccc1)c1ccccc1	-0.2%	3.1%	-5.1%	u	-30.5	u
CN1CCC(N(C)CC(O)c2ccccc2)CC1 (stereo not given)	12.6µM*	4.5%	5.6%	-9.8%	u	-12.0%
O=C(CCN1CCN(c2ccccc2)CC1)Nc1ccc(Cl)cc1	0.3%	-4.7%	-9.2%	3.7µM*	-0.1	1.4%
CCCCCCn1c(NCC)nc2c1c(=O)n(C)c(=O)n2C	0.8%	3.29µM*	1.9%	u	-88.5*	5.62µM*
CS(=O)(=O)N(CC(=O)NCCC1=CCCCC1)c1ccc2c(c1)OCO2	0.8%	4.15µM*	-3.0%	-5.1%	u	13.7%
CNCC(=O)NC(CCCN=C(N)N)C(=O)NC(C(=O)NC(Cc1ccc(O)cc1)C(=O)NC(C(=O)NC(Cc1cnc[nH]1)C(=O)N1CCCC1C(=O)NC(C)C(=O)O)C(C)C)C(C)C (stereo not given)	x	-3.3%	x	3.7%	x	x
Brc1ccccc1/C=N/Nc1ccccn1	50.4%	99.1%	-6.1%	144.1%	68.7	4.3%
COC(=O)c1ccc2nc(-c3cccc(Cl)c3)c(Cc3ccccc3C(F)(F)F)n2c1	x	x	x	x	-17.9	x
COc1cccc(CNC(=O)c2ccc(CS(=O)Cc3ccccc3Cl)o2)c1 (stereo not given)	x	x	x	x	8.3	x
O=C(Nc1ccc(Cl)cc1)N1CC1	x	x	x	x	-36.2	u
COc1ccccc1Nc1nc(-c2sc(NC(=O)c3cccc(Cl)c3)nc2C)cs1	-1.5%	u	-1.0%	9.28µM*	x	x
COc1ccc2[nH]c(C)c(CCNCc3cn(C)c4ccccc34)c2c1	u	8.28µM*	4.9%	5.22µM*	-9.9	u
Cc1ccc(C(=O)NCC(=O)Nc2ccncc2)cc1C	-22.6%	39.3%	-0.1%	-42.4%	-73.8*	6.0%
O=C(CSc1nc2ccccc2c(=O)n1CCCN1CCOCC1)NCCc1ccccc1	x	x	3.0%	x	-16.9	7.8%
Cc1ccc(CNC(=O)CS(=O)Cc2nc(-c3ccccc3C)oc2C)cc1 (stereo not given)	44.7µM*	x	6.1%	52.2%	23.0	-8.9%
CN(C)c1nc(NCc2ccccc2)nc(SCC(=O)Nc2ccccc2)n1	-19.9%	u	6.5%	u	u	u
O=C(Cn1nnnc1-c1ccccc1F)Nc1ccc(F)c(F)c1	2.2%	x	x	x	-28.8	x
COCCNC(=O)c1cccc(OC2CCN(Cc3ccc(OC(F)F)cc3)CC2)c1	7.7%	-2.6%	2.0%	0.0%	-21.5	7.08µM*
Cn1c(=O)c2cc(NC(=O)Cc3ccccc3F)ccc2n1-c1ccc(C(C)(C)C)cc1	x	x	x	x	-31.0	x
CC(C)NS(=O)(=O)c1ccc(CCC(=O)Nc2cc(Cl)ccc2Oc2ccccc2)cc1	-16.5%	x	11.1%	u	x	6.31µM*
Cc1cccc(N2CCN(C(=O)Nc3cn(CC(C)C)c(=O)c4ccccc34)CC2)c1C	4.7%	x	x	x	15.7	x
CCc1ccc(-n2c(C)cc(/C=N/NC(=O)OC)c2C)cc1	-17.4%	u	8.2%	4.4%	-84.3*	u
SMILES	Sm TGR block	Pf growth 48h	SARS PLP yeast	Pf growth 96h	HCMV inh	HCV inh
CCCOCCOC(=O)c1[nH]c2c(c1C)C(=O)CC(c1cc(OC)ccc1OC)C2 (stereo not given)	0.8%	u	-9.1%	6.4%	-80.4*	u
CC1CN(C(=O)c2ccc(-c3cccc(C(F)(F)F)c3)o2)CC(C)O1 (stereo not given)	-19.5%	13.1µM*	0.2%	u	u	u
CC(C)(C)c1ccc(C(=O)NC(=S)NCC2CCCO2)cc1 (stereo not given)	u	u	12.6µM*	-15.6%	-24.3	2.3%
CCCN(CCC)S(=O)(=O)c1ccc(C(=O)Nc2nc(-c3ccccc3)c(C(=O)OCC)s2)cc1	-19.4%	11.9%	10.6%	-11.8%	-29.7	u
O=C(O)c1ccc(NS(=O)(=O)c2ccc(NC(=O)c3ccccc3Cl)cc2)cc1	1.0%	21.7%	0.5%	6.57µM*	10.2	7.0%
O=[N+]([O-])c1ccc2nc(-c3ccccc3)n(OCc3ccc(Cl)cc3)c2c1	-0.1%	30.3%	-1.8%	13.1µM*	28.6	u
COC(=O)c1ccc(Oc2nc(Nc3ccc(C)c(C)c3)nc(N(C)C)n2)cc1	18.9%	u	-10.5%	x	-10.3	8.91µM*
Cc1c(-c2ccccc2)nc2ccccc2c1C(=O)O	5.2%	-2.1%	3.0%	-5.3%	19.6	14.3%
COC(=O)c1ccc(NC(=O)c2cc(-c3ccncc3)nc3ccccc23)cc1	-3.1%	u	-3.5%	u	0.0	10µM*
O=C(NC1CCN(Cc2ccccc2)CC1)c1cccc(NS(=O)(=O)c2ccc(Br)cc2)c1	x	x	x	x	u	11.2µM*
CCCCNC(=O)C(NC(=O)c1ccccc1)C(=O)c1ccccc1 (stereo not given)	x	x	x	x	-6.2	x
CC(NCC(=O)NC(=O)NC1CCCC1)c1ccc(Cl)cc1Cl (stereo not given)	-2.5%	u	-10.1%	u	4.7	0.3%[8.37 µM]
O=C(Nc1cccc(Cl)c1)N1CCC(CO)(CCOc2ccccc2)CC1	4.3%	-5.6%	-1.2%	13.1µM*	1.5	-18.3%
CC(=O)/C(C#N)=C1\NC(=O)C(Cc2ccccc2C)S1 (stereo not given)	-25.4%	u	0.7%	-18.4%	-82.6*	8.4%
CN(C)/C=C(/C(=O)c1ccc(Cl)cc1)S(C)(=O)=O	4.9%	-3.2%	0.0%	19.0%	-103.1*	24.3%
